Source: PubChem (several laboratories)
CYP2C19 inh: blockers of cytochrome P450 2C19 activity – biochemical, luminescence, ADME assay, primary screen; P33261; 21% of 96,000 active; inhibition, % at 5 µM; AID 778, 2007; CYP2C19 Supersomes, luciferin-H EGE luminescence, 30 min;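 active = CYP2C19 inhibition above a set limit at 5 µM in the primary screen, cut at about 50% in these data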;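 also: plate controls were negative control wells for no effect and 2.5 mM tranylcypromine positive control for full effect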
Target sequence (P33261 whole entry, looked up): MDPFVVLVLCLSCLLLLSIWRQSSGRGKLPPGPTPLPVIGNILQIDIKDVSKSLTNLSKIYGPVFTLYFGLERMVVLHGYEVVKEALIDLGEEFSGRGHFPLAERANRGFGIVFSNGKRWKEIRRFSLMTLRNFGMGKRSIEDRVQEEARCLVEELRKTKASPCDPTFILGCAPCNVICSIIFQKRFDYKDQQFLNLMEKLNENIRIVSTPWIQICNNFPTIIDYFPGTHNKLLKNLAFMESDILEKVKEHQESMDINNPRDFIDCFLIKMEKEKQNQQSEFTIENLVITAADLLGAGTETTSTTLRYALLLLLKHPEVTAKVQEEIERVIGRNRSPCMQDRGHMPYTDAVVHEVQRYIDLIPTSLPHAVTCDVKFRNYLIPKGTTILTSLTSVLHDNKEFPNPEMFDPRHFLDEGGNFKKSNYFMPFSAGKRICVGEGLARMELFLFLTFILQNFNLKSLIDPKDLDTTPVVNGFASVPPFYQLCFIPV
PostGolgi ctrl: growth inhibition of yeast control strain, primary screen, counter-screen for post-Golgi transport modulator project. inhibition, % at 10 µM. 5% of 98,000 active. efflux-deficient yeast background strain, growth absorbance A615, 16 h. AID 738, 2007
CYP2C19 activ: human CYP2C19 activators, primary screen, biochemical, luminescence. Cytochrome P450 2C19 (Homo sapiens), P33261. recombinant CYP2C19, luciferin-H EGE luminescence; hits give high values; 0 = fully inhibited enzyme, 1 = untreated enzyme. activation factor at 5 µM. 96,000 tested, under 10 active. AID 1025, 2008;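 active = activation factor of at least 2 at 5 µM in the primary screen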;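 also: 0 = wells with 2.5 mM tranylcypromine and 1 = vehicle-only wells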
CYP2C9 act: human CYP2C9 activators, primary screen, biochemical, luminescence | Cytochrome P450 2C9 (Homo sapiens), P11712 | recombinant CYP2C9, luciferin-H conversion; hits give high values; factor 1 = untreated enzyme, 0 = blocked | activation factor at 5 µM | 1.4% of 96,000 active | AID 1024, 2008;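 active = activation factor of 2 or more for CYP2C9 at a 5 µM dose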;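 also: 0 = sulfaphenazole-blocked wells and 1 = vehicle-only wells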
CYP2C9 inh: blockers of cytochrome P450 2C9 activity – biochemical, luminescence, ADME assay, primary screen | P11712 | CYP2C9 Supersomes, luciferin-H conversion | inhibition, % at 5 µM | 20% of 96,000 active | AID 777, 2007;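 active = blocking of liver enzyme CYP2C9 beyond about 50% at 5 µM, limit read from the data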
PostGolgi yeast: phenotypic screen on post-Golgi transport, primary screen; post-Golgi transport phenotypic cell assay; inhibition, % at 10 µM; 0.9% of 98,000 active; AID 739, 2007;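 also: yeast cells grown in 1536-well plates; yeast grown about 18 h at 30C before absorbance read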
An asterisk follows results filed as active. Compounds with a hit are over-represented: about 32% of the library has one in this group of screens. Rule as the data show it, unless noted: active = inhibition above about 30%; inactive = the rest.

Results for CCOC(=O)c1c(C)n(C)c2c(C)cc(O)c(OC(=O)CC)c12 ?
CYP2C19 inh: 4; PostGolgi ctrl: 0; CYP2C19 activ: 1; CYP2C9 act: 1; CYP2C9 inh: 5; PostGolgi yeast: -1

Results for O=C(CN1CCN(C(=O)c2c(F)cccc2F)CC1)Nc1ccccc1F ?
CYP2C19 inh: 25; PostGolgi ctrl: -1; CYP2C19 activ: 0.8; CYP2C9 act: 0.9; CYP2C9 inh: 8; PostGolgi yeast: 8

What do the screens show for `Cc1cccc(C)c1NC(=O)N1CCC(N2CCCCC2)CC1`?
CYP2C19 inh: -8; PostGolgi ctrl: 5; CYP2C19 activ: 1.1; CYP2C9 act: 1; CYP2C9 inh: -5; PostGolgi yeast: 0

What do the screens show for `Cc1cc(C(F)(F)F)nc(SCC(=O)Nc2ccccc2)n1`?
CYP2C19 inh: 91*; PostGolgi ctrl: 5; CYP2C19 activ: 0.1; CYP2C9 act: 1.1; CYP2C9 inh: -14; PostGolgi yeast: -5

What do the screens show for `COc1ccc(NC(=O)C2CCCN2S(=O)(=O)c2ccc3c(c2)CCC(=O)N3)cc1Cl` (stereo not drawn)?
CYP2C19 inh: -6; PostGolgi ctrl: 3; CYP2C19 activ: 1.1; CYP2C9 act: 0.3; CYP2C9 inh: 65*; PostGolgi yeast: -1

Results for CC1CCN(C(=S)c2cn(Cc3ccc(F)cc3)c3ccccc23)CC1 ?
CYP2C19 inh: 38; PostGolgi ctrl: 19; CYP2C19 activ: 0.6; CYP2C9 act: 0.8; CYP2C9 inh: 20; PostGolgi yeast: 3

What do the screens show for `Cc1sccc1C1C(C#N)=C(N)SC(N)=C1C#N`?
CYP2C19 inh: 35; PostGolgi ctrl: 6; CYP2C19 activ: 0.7; CYP2C9 act: 1.4; CYP2C9 inh: -38; PostGolgi yeast: 2

Results for Cc1cnc(C(=O)Nc2ccc(-n3cnnn3)cc2)cn1 ?
CYP2C19 inh: 3; PostGolgi ctrl: 2; CYP2C19 activ: 1; CYP2C9 act: 1; CYP2C9 inh: 5; PostGolgi yeast: 2

Results for Cc1cc(C)n2ncc(C(=O)Nc3ccc4c(c3)OCO4)c2n1 ?
CYP2C19 inh: 37; PostGolgi ctrl: 6; CYP2C19 activ: 0.6; CYP2C9 act: 0.3; CYP2C9 inh: 74*; PostGolgi yeast: 14

Results for O=S(=O)(Nc1ccc2c3c(cccc13)CC2)c1ccc(F)cc1 ?
CYP2C19 inh: 70*; PostGolgi ctrl: 40*; CYP2C19 activ: 0.3; CYP2C9 act: 1.1; CYP2C9 inh: -10; PostGolgi yeast: -9

How did N#C/C(=C/c1ccc(N2CCCCCC2)o1)c1cccc(F)c1 do in these assays?
CYP2C19 inh: 39; PostGolgi ctrl: 1; CYP2C19 activ: 0.6; CYP2C9 act: 0.5; CYP2C9 inh: 46; PostGolgi yeast: -5

What do the screens show for `Cc1ccc(N2CCN(C(=O)c3ccccc3NC(=O)C3CC=CCC3C(=O)O)CC2)cc1` (stereo not drawn)?
CYP2C19 inh: 52*; PostGolgi ctrl: 18; CYP2C19 activ: 0.5; CYP2C9 act: 0.6; CYP2C9 inh: 37; PostGolgi yeast: -2

Results for O=C(OCc1csc(-c2ccccc2)n1)c1cccs1 ?
CYP2C19 inh: 8; PostGolgi ctrl: 5; CYP2C19 activ: 0.9; CYP2C9 act: 1.1; CYP2C9 inh: -5; PostGolgi yeast: -8

What do the screens show for `Nc1nc(-c2cccc(NS(=O)(=O)c3ccccc3)c2)cs1`?
CYP2C19 inh: 99*; PostGolgi ctrl: 4; CYP2C19 activ: 0; CYP2C9 act: 0; CYP2C9 inh: 95*; PostGolgi yeast: 0

What do the screens show for `CN1CCC(=NNC(=O)CSCc2ccccc2)CC1`?
CYP2C19 inh: 32; PostGolgi ctrl: 39*; CYP2C19 activ: 0.7; CYP2C9 act: 1; CYP2C9 inh: 2; PostGolgi yeast: -4

Results for Cc1ccc(S(=O)(=O)Nc2nc3ccccc3s2)cc1 ?
CYP2C19 inh: 7; PostGolgi ctrl: 32*; CYP2C19 activ: 0.9; CYP2C9 act: 0.6; CYP2C9 inh: 44; PostGolgi yeast: 0

How did COCCNC(=O)C(c1ccc(C)o1)N(C(=O)c1snc(C(N)=O)c1N)c1cccc(C)c1 (stereo not drawn) do in these assays?
CYP2C19 inh: 6; PostGolgi ctrl: 3; CYP2C19 activ: 0.9; CYP2C9 act: 0.8; CYP2C9 inh: 15; PostGolgi yeast: 4
